HCMV inh: human cytomegalovirus inhibition; HFF cells, HCMV-luciferase reporter, 72 h; stronger effect = lower value; activity change, negative = inhibition, % at 57.5 µM; 4.5% of 410,000 active; AID 1259415; in the data active = activity change below about -60%; inconclusive = no clear call, values can overlap the other calls; inactive = above about -39%
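Human foreskin fibroblasts infected with luciferase-reporter HCMV at MOI 1 PFU/cell, compounds at two doses. Luciferase measured 72 h post infection; normalized to buffer-only basal and Salinomycin (10uM) controls.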
HCV inh: HCV inhibition | 3.4% of 340,000 active | Potency, µM (series often up to 41.8 µM), without a hit: at the highest dose activity change, negative = inhibition, actives largely listed as inhibitors | Huh7.5.1 HCVcc-Cre infection, luciferase reporter, 44 h; note: potency is the fitted concentration of half-maximal effect
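Cells (1,000/well) were plated 4 h before compound, then infected with HCVcc-Cre virus (~0.5 moi). After 44 h further culture, infection was read as luciferase luminescence following a 15 min substrate incubation at room temperature.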
FMDV antiviral: blocks foot and mouth disease virus. FMDV antiviral cell-based qHTS. Potency, µM (titrated, usually from 57.9 µM), without a hit: at the highest dose activity change, negative = inhibition, hits mostly inhibitors. 1.2% of 410,000 active; calls by dose curve; tested in HEK293T cells; note: read-out not given here; potency is the fitted concentration of half-maximal effect; nearly all actives have a fitted effect of over 45% in size
FBPA Giardia inh: inhibitors of Giardia lamblia fructose-1,6-bisphosphate aldolase; A8B2U2; purified Giardia FBPA; Potency, µM (series often up to 59.6 µM), for the others: top-dose activity, negative = inhibition, hits mostly inhibitors; 0.71% of 290,000 active; note: potency is the fitted concentration of half-maximal effect; nearly all actives have a fitted effect of over 55% in size
Target sequence (A8B2U2 whole entry, looked up): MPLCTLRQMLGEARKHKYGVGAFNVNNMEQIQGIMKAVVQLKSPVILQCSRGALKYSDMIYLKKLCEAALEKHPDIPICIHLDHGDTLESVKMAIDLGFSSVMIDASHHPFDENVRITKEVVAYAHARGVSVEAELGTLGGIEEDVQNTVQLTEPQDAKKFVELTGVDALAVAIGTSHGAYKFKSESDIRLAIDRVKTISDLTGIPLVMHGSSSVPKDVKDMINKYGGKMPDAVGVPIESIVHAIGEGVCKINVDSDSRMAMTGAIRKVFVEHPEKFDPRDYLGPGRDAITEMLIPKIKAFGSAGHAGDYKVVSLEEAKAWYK
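Giardia FBPA (40 nM reagent) was preincubated 10 min at RT with compound (up to 57.5 uM final), then substrate plus GAPDH/TPI/NAD/arsenate coupling system with diaphorase/resazurin was added; resorufin fluorescence (525/598 nm) was read after 20 min.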
LASV entry inh: Lassa virus entry inhibition. Lassa virus pseudotype entry inhibition, cell reporter. Potency, µM (series often up to 37.9 µM), for the others: top-dose activity change, negative = inhibition, actives largely listed as inhibitors. 1.2% of 300,000 active. AID 540256; calls by dose curve; tested in HEK293 cells; note: potency is the fitted concentration of half-maximal effect; nearly all actives have a fitted effect of over 50% in size
MARV entry inh: inhibitors of Marburg virus binding or cell entry | Marburg virus pseudotyped entry inhibition, cell reporter | Potency, µM (top dose mostly 37.8 µM), for inactives: top-dose activity change, negative = inhibition, most hits filed as inhibitors | 1.8% of 300,000 active; calls by dose curve; tested in HEK293 cells; note: potency is the fitted concentration of half-maximal effect
Starred values were filed as active, the others as inactive; ? = inconclusive; / = not tested or not shown; [ ] = another dose, or the depositor's remark. This is a sample that favours compounds with a hit; in the whole collection about 8.3% have one here. Unless noted, calls come from the whole dose curve; as a rule, active = well fitted curve in the direction sought with a large enough effect; inconclusive = small, poorly fitted or top-dose-only effect, or another doubt; inactive = no such curve, though single readings can be large; an effect the other way counts as inactive or inconclusive. % is set by controls: 0 for no effect and ±100 for the full control effect.

SMILES | HCMV inh | HCV inh | FMDV antiviral | FBPA Giardia inh | LASV entry inh | MARV entry inh
Cc1n[nH]c(=S)n1/N=C/c1ccc(-c2ccccc2[N+](=O)[O-])o1 | 78 | -16% | -12% | -11% | -14% | -15%
CC1CC(C)C(=NNC(N)=O)C(C(O)CC2CCC(=O)NC2=O)C1 (centres undefined) | ? | 10µM* | -11% | / | ? | ?
CCc1ccc(OCC(=O)NC(NC(=S)Nc2ccc(C)cc2C)C(Cl)(Cl)Cl)cc1 (centres undefined) | -64* | ? | ? | 3% | -27% | ?
O=C(c1cnn(C(=O)COc2ccc(Cl)cc2)c1)c1ccccc1O | ? | 12% | -20% | 7% | 2% | ?
CCc1ccccc1Nc1ncnc2c1cnn2-c1ccc(Cl)cc1 | -5 | / | -2% | / | 18%[46.1 µM] | /
Cc1nn(-c2ccccc2)c(C)c1/C=N/NC(=O)c1cc(-c2ccccc2)n[nH]1 | -95* | ? | -26% | 1% | ? | ?
COc1cccc(/C=N/Nc2snc(SC)c2C#N)c1O | -98* | ? | ? | 2% | ? | ?
Cc1ccc(C)c(N(C)C(=O)c2cn(C)c(=O)c3ccccc23)c1 | -5 | / | ? | / | 8%[46.1 µM] | ?
COc1ccccc1-c1cccc([C@@H]2C[C@H]3[C@H](CON3C)CN2Cc2ccccc2)c1 | -8 | 8.9µM* | 0% | / | / | /
CCSc1n[nH]c2nc3c(c(=O)n12)C1(CCCC1)Cc1ccccc1-3 | -3 | 10% | ? | -5% | -4% | 20%
Fc1ccc(CSc2nncn3c2cc2occc23)c(Cl)c1 | -35 | / | -4% | / | -21%[46.1 µM] | /
CC(=O)C1=C(C)OC(N)=C(C#N)C1c1cc2cccc(C)c2nc1Cl (centres undefined) | 14 | 13% | -16% | ? | 1% | 15%
COc1ccc2c(c1)c(=O)c(C(=O)c1ccc(C)cc1)cn2Cc1ccccc1F | -69* | / | -27% | / | ? | 11µM*
N#Cc1cccc(C(Br)S(=O)(=O)c2ccccc2)c1 (centres undefined) | -91* | / | -26% | / | / | /
Cc1ccc(NC(=O)Cn2c(=O)c(C(F)(F)F)nc3ccccc32)c(C)c1 | 25 | / | 9% | / | -8%[46.1 µM] | /
Cc1cccc(C)c1NC(=O)C(C1CC1)N1C(=O)C(=O)c2ccccc21 (centres undefined) | -7 | / | / | / | / | /
COc1ccc(CSc2ccc(-c3nc4ccccn4c3NCc3ccccc3)cc2OC)cc1 | -65* | ? | ? | / | / | /
COc1cccc(/C=N/Nc2snc(SC)c2C#N)c1 | 6 | -31% | -10% | -1% | 5.6µM* | ?
COC(=O)N1[C@H](C)C=C[C@]1(Cc1ccccc1)C(=O)NCc1ccc(N(C)C)cc1 | / | / | / | -14% | / | /
COc1ccc(OC)c(-c2csc(NC(=O)C3CSC4(C)CCC(=O)N34)n2)c1 (centres undefined) | 0 | 3.2µM* | 23% | / | ? | ?
C[C@@H](c1ccccc1)N1C[C@H](COCc2ccccc2)Oc2cc(N3CC[C@H](N(C)C)C3)ccc2S1(=O)=O | -61* | / | 12% | / | / | /
CCCCNc1nc(C)nc2c1nc(C)n2CCC | / | / | / | 4% | / | /
Cc1nc(NC(=O)/C=C/c2ccccc2)sc1C(=O)Nc1ccc(Cl)cc1 | -23 | -27% | 0% | 2% | 1% | ?
O=C(Nc1ccccc1)c1ccc(-c2ccc([N+](=O)[O-])cc2)o1 | -66* | -15% | 1% | 0% | -9% | 15%[46.1 µM]
O=S(=O)(Nc1cccc(-c2ccc(N3CCCC3)nn2)c1)c1ccccc1C(F)(F)F | 7 | / | 38% | / | 17%[46.1 µM] | /
SMILES | HCMV inh | HCV inh | FMDV antiviral | FBPA Giardia inh | LASV entry inh | MARV entry inh
CCOc1ccc(-n2c(=O)c3c(C)c(C)sc3n(CC(=O)NCCc3ccccc3)c2=O)cc1 | 6 | / | -11% | / | -2%[46.1 µM] | -11%[46.1 µM]
CCCCN1C(=O)/C(=C2/Sc3ccccc3N2C)S/C1=N\c1ncn[nH]1 | -78* | -14% | -23% | -1% | / | /
CCC1CC=CC2C1C(=O)N(Cc1ccccc1)C2c1ccc(OC)c(Cl)c1 (centres undefined) | / | / | / | -1% | / | /
CN(C)S(=O)(=O)c1ccc(/C(O)=C2/C(=O)C(=O)N(Cc3cccnc3)C2c2ccco2)cc1 (centres undefined) | -67* | 5% | -18% | -9% | 27% | 15%
O=C(CCCCCNC(=O)N1CCn2c1nc1ccccc12)N[C@@H](C(=O)O)c1ccccc1 | -4 | -3% | -4% | -29% | / | /
CCOc1ccc2nc(NC(=O)c3nc(SCc4ccc(C)cc4)ncc3Cl)sc2c1 | 19 | / | ? | / | 27%[46.1 µM] | 1%[46.1 µM]
CCC/C=C(\CCC)C(NS(=O)(=O)c1ccccc1)c1ccc(C(F)(F)F)cc1 (centres undefined) | / | / | / | -9% | / | /
N#CC1=C(N)n2c(s/c(=C\c3cccs3)c2=O)=C(C#N)C1c1cccs1 (centres undefined) | 27 | 0.5µM* | 0% | -19% | / | /
COCCNC(=O)/C(C#N)=C/C=C/c1ccccc1[N+](=O)[O-] | -96* | ? | ? | -23% | ? | ?
CN(C1CCCCC1)S(=O)(=O)c1ccc(NC(=S)NC(=O)c2cccs2)cc1 | -39 | ? | ? | -10% | -12% | 18µM*
COC(=O)c1ccc(N=C2S/C(=C\c3cc(C)n(-c4cccnc4)c3C)C(=O)N2C)cc1 | 0 | 3.5µM* | ? | -7% | ? | ?
N#CC(C#N)=C/C(C#N)=C(/N)N1CCN(c2ccc(Cl)cc2)CC1 | -16 | 11% | 18µM* | -3% | 9% | -19%
Cc1ccc(SCc2nc(N)nc(Nc3ccccc3C)n2)cc1C | -101* | 13µM* | 13% | -9% | / | /
O=C1CCCCC1c1cccc2ccccc12 (centres undefined) | -14 | -10% | -15% | -1% | -11% | ?
O=S(=O)(c1ccccc1)N1CCN(Cc2nnc(-c3ccccc3)o2)CC1 | -26 | / | 0% | / | / | /
CCOC(=O)/C(C#N)=C/c1cc(C)n(-c2ccc(Br)cc2)c1C | 46 | / | / | 0% | / | 5%
CC(C)(C)OC(=O)N1CCC(c2c(C(=O)NCCN3CCC(Cc4ccccc4)CC3)cnn2-c2cccc(Cl)c2)CC1 | -100* | / | ? | / | ? | /
CCC(C)(C)NC(=O)C(c1ccc(OC)cc1)N(Cc1ccccc1)C(=O)CCC(=O)Nc1cc(C)on1 (centres undefined) | -26 | -11% | 51% | 5% | 2%[46.1 µM] | ?
Cc1cc(NC(=O)c2ccc(NC(=O)CCS(=O)(=O)c3cccs3)cc2)ccc1Br | -27 | / | ? | / | ? | ?
COc1ccc(CNC(=O)CN(c2ccc(C(C)C)cc2)S(=O)(=O)c2c(C)noc2C)cc1 | -31 | 10µM* | -14% | / | / | /
